Measurements from the supplement of paper PMC12494721.
Structures can show the parent of a compound that is named as a salt.

Experiments:
Details in all cases: incubation time: 27 h, anaerobic, 37 °C;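 for the amine columns active = adjusted P below 0.05 in both replicates with a change the same way and a mean fold change under 0.8 or over 1.25; inactive = the rest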
[1] = test system: Clostridium sporogenes DSM 1664; assay: growth (OD595) fold change vs plate DMSO controls (fold change (ratio)); higher = more growth
Procedure, shortened: (§1)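 Shaken 96-well cultures in mGAM, grown anaerobically for 27 h at 37 °C, were read at 595 nm. OD came from blank-subtracted readings, corrected for background with 20 µM compound solutions in water and scaled by a calibration factor of 5. Growth is the fold change versus the plate's median DMSO control. Values average 2 biological replicates, and any fold change above 1.5 is NA.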

Escherichia coli IAI1 [2] = assay: as above
Procedure, shortened: as §1

[3] = test system: Klebsiella aerogenes DSM 30053; assay: as above
Procedure, shortened: as §1

[4] = test system: Ruminococcus gnavus DSM 108212; assay: as above
Procedure, shortened: as §1

[5] = test system: Klebsiella aerogenes DSM 30053; assay: fold change of Histamine concentration vs plate DMSO controls (fold change (ratio)); higher = more amine produced, active = hit call of the paper (significant change in both replicates, either direction)
Procedure, shortened: (§2)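 Amines were quantified by LC–triple-quadrupole MS in dynamic MRM mode against external calibration curves, with drift correction within each batch. The samples were whole anaerobic mGAM cultures of four gut bacterial strains, grown for 27 h at 37 °C in 80 µL wells and extracted with cold acetonitrile/methanol with 0.1% formic acid, then centrifuged. Values are reported as fold change over DMSO controls on the same plate. The mean of 2 biological replicates is given.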

[6] = test system: Clostridium sporogenes DSM 1664; assay: fold change of Tryptamine concentration vs plate DMSO controls (fold change (ratio)); higher = more amine produced, active = hit call of the paper (significant change in both replicates, either direction)
Procedure, shortened: as §2

[7] = test system: Ruminococcus gnavus DSM 108212; assay: as above
Procedure, shortened: as §2

Escherichia coli IAI1 [8] = assay: fold change of Putrescine concentration vs plate DMSO controls (fold change (ratio)); higher = more amine produced, active = hit call of the paper (significant change in both replicates, either direction)
Procedure, shortened: as §2

[9] = test system: Klebsiella aerogenes DSM 30053; assay: as above
Procedure, shortened: as §2

Escherichia coli IAI1 [10] = assay: fold change of Cadaverine concentration vs plate DMSO controls (fold change (ratio)); higher = more amine produced, active = hit call of the paper (significant change in both replicates, either direction)
Procedure, shortened: as §2

[11] = test system: Klebsiella aerogenes DSM 30053; assay: as above
Procedure, shortened: as §2

[12] = test system: Ruminococcus gnavus DSM 108212; assay: fold change of 2-Phenylethylamine concentration vs plate DMSO controls (fold change (ratio)); higher = more amine produced, active = hit call of the paper (significant change in both replicates, either direction)
Procedure, shortened: as §2

SMILES | growth [1] | growth (Escherichia coli IAI1 [2]) | growth [3] | growth [4] | fold change of Histamine concentration [5] | fold change of Tryptamine concentration [6] | fold change of Tryptamine concentration [7] | fold change of Putrescine concentration (Escherichia coli IAI1 [8]) | fold change of Putrescine concentration [9] | fold change of Cadaverine concentration (Escherichia coli IAI1 [10]) | fold change of Cadaverine concentration [11] | fold change of 2-Phenylethylamine concentration [12]
CCCCc1cc2ccccc2c(OCCN(C)C)n1 [Dimethisoquin hydrochloride] (20 µM) | 0.969 | 1.01 | 1.1 | 0.962 | 0.872 (inactive) | 0.946 (inactive) | 0.91 (inactive) | 1.07 (inactive) | 0.983 (inactive) | 1.06 (inactive) | 0.994 (inactive) | 0.96 (inactive)
CNC(=C[N+](=O)[O-])NCCSCc1ccc(CN(C)C)o1 [Ranitidine hydrochloride] (20 µM) | 1.07 | 1.01 | 1.07 | 1.47 | 0.953 (inactive) | 1.05 (inactive) | 0.99 (inactive) | 0.996 (inactive) | 1.01 (inactive) | 1.03 (inactive) | 1.02 (inactive) | 0.984 (inactive)
Nc1nc(=O)[nH]cc1F [Flucytosine] (20 µM) | 1.01 | 0.897 | 0.986 | 1.03 | 1.07 (inactive) | 0.924 (inactive) | 0.987 (inactive) | 0.875 (inactive) | 1.02 (inactive) | 0.968 (inactive) | 0.979 (inactive) | 1.01 (inactive)
NC12CC3CC(CC(C3)C1)C2 [Adamantamine fumarate] (20 µM) | 0.99 | 1.02 | 0.991 | 0.942 | 0.988 (inactive) | 0.971 (inactive) | 1.09 (inactive) | 0.924 (inactive) | 0.993 (inactive) | 1.03 (inactive) | 1.09 (inactive) | 1.23 (inactive)
CC(C)(C)NC[C@@H](O)COc1cccc2c1CCCC2=O [(+) Levobunolol hydrochloride] (20 µM) | 1.08 | 0.974 | 1.11 | 0.903 | 0.936 (inactive) | 1.05 (inactive) | 1.04 (inactive) | 1.04 (inactive) | 0.985 (inactive) | 0.994 (inactive) | 0.999 (inactive) | 1.02 (inactive)
CN1c2cc(O)c(N=NC(N)=O)cc2CC1S(=O)(=O)O (stereo unspecified) [Carbazochrome sodium sulfonate] (20 µM) | 1.05 | 1.01 | 1.04 | 0.901 | 1.06 (inactive) | 0.976 (inactive) | 1.08 (inactive) | 1.01 (inactive) | 0.905 (inactive) | 0.975 (inactive) | 1.2 (inactive) | 1.21 (inactive)
CNCC(O)c1ccc(OC(=O)C(C)(C)C)c(OC(=O)C(C)(C)C)c1 (stereo unspecified) [Dipivefrin hydrochloride] (20 µM) | 1.15 | 1.07 | 0.982 | 1.02 | 1.01 (inactive) | 1.15 (inactive) | 1.11 (inactive) | 1.01 (inactive) | 0.981 (inactive) | 0.995 (inactive) | 0.991 (inactive) | 1.16 (inactive)
CN(C)CCC=C1c2ccccc2CCc2ccccc21 [Amitryptiline hydrochloride] (20 µM) | 1.05 | 1.04 | 1.06 | 1.12 | 0.911 (inactive) | 0.996 (inactive) | 0.973 (inactive) | 1.01 (inactive) | 0.936 (inactive) | 1.01 (inactive) | 1.02 (inactive) | 1.01 (inactive)
CCCc1cc(C(N)=S)ccn1 [Prothionamide] (20 µM) | 1.09 | 1.15 | 0.999 | 0.999 | 1.01 (inactive) | 0.998 (inactive) | 0.977 (inactive) | 1.18 (inactive) | 0.982 (inactive) | 1.01 (inactive) | 0.999 (inactive) | 0.946 (inactive)
O=C(O)CCC(=O)c1ccc(-c2ccccc2)cc1 [Fenbufen] (20 µM) | 1.02 | 1.02 | 0.996 | 0.921 | 0.97 (inactive) | 0.991 (inactive) | 1.04 (inactive) | 1.04 (inactive) | 0.989 (inactive) | 0.969 (inactive) | 0.998 (inactive) | 1.06 (inactive)
NS(=O)(=O)c1cc2c(cc1Cl)N=C(CSCc1ccccc1)NS2(=O)=O [Benzthiazide] (20 µM) | 1.1 | 0.998 | 1.02 | 1.08 | 0.978 (inactive) | 0.983 (inactive) | 0.961 (inactive) | 0.975 (inactive) | 0.993 (inactive) | 1.02 (inactive) | 0.993 (inactive) | 0.939 (inactive)
Cc1cc(C(C)(C)C)cc(C)c1CC1=NCCN1 [Xylometazoline hydrochloride] (20 µM) | 0.986 | 1.01 | 1.01 | 1.1 | 0.982 (inactive) | 1.01 (inactive) | 1.01 (inactive) | 0.986 (inactive) | 0.966 (inactive) | 0.968 (inactive) | 1 (inactive) | 0.998 (inactive)
COC(=O)[C@H](Cc1ccccc1)NC(=O)[C@@H](N)CC(=O)O [Aspartame] (50 µM) | 1.05 | 0.921 | 0.997 | 1.01 | 1.03 (inactive) | 0.944 (inactive) | 1.01 (inactive) | 0.968 (inactive) | 1.01 (inactive) | 1.04 (inactive) | 0.99 (inactive) | 1.04 (inactive)
Clc1ccc2nsnc2c1NC1=NCCN1 [Tizanidine hydrochloride] (20 µM) | 0.00885 | 1.01 | 1.15 | 0.103 | 0.919 (inactive) | 0.0144 (active) | 0.0877 (active) | 0.984 (inactive) | 0.995 (inactive) | 0.983 (inactive) | 1.02 (inactive) | 0.0862 (active)
N[C@@H](CCC(=O)N[C@@H](CS)C(=O)NCC(=O)O)C(=O)O [Glutathione] (20 µM) | 1.1 | 1.04 | 1.04 | 1.22 | 0.965 (inactive) | 1.1 (inactive) | 1.01 (inactive) | 1.04 (inactive) | 1.01 (inactive) | 1.03 (inactive) | 1.01 (inactive) | 1.02 (inactive)
COc1ccc(C2CNC(=O)C2)cc1OC1CCCC1 (stereo unspecified) [Rolipram] (20 µM) | 0.936 | 0.98 | 1.03 | 0.936 | 0.951 (inactive) | 1.03 (inactive) | 1.03 (inactive) | 0.954 (inactive) | 0.989 (inactive) | 0.984 (inactive) | 1 (inactive) | 1.06 (inactive)
COc1ccc2c(c1)c(CC(=O)OCC(=O)O)c(C)n2C(=O)c1ccc(Cl)cc1 [Acemetacin] (20 µM) | 0.906 | 1.03 | 0.985 | 1.06 | 0.983 (inactive) | 0.98 (inactive) | 0.964 (inactive) | 1.06 (inactive) | 1.01 (inactive) | 0.959 (inactive) | 1.01 (inactive) | 0.907 (inactive)
Cc1ccc(Nc2c(F)cccc2Cl)c(CC(=O)O)c1 [Lumiracoxib] (20 µM) | 0.867 | 0.984 | 1.1 | 1.08 | 0.88 (inactive) | 0.956 (inactive) | 0.971 (inactive) | 1.02 (inactive) | 1.02 (inactive) | 1.02 (inactive) | 1.03 (inactive) | 0.994 (inactive)
C=CC[N@@+]12CC[C@@]34c5ccccc5N5/C=C6/[C@H]7C[C@H]8[C@@]9(CC[N@@+]8(CC=C)C/C7=C/CO)c7ccccc7N(/C=C(/[C@@H](C[C@@H]31)/C(=C\CO)C2)[C@H]54)[C@@H]69 [Alcuronium chloride] (20 µM) | 1.09 | 0.982 | 1.01 | 1.26 | 1.04 (inactive) | 1.03 (inactive) | 1.05 (inactive) | 1.12 (inactive) | 0.99 (inactive) | 0.915 (inactive) | 1.02 (inactive) | 1.07 (inactive)
Cc1ccc(N(CC2=NCCN2)c2cccc(O)c2)cc1 [Phentolamine hydrochloride] (20 µM) | 1.07 | 1 | 0.871 | 0.765 | 0.97 (inactive) | 1.03 (inactive) | 1 (inactive) | 1.05 (inactive) | 0.981 (inactive) | 0.652 (active) | 0.993 (inactive) | 1.01 (inactive)
CN1CCC[C@@H]1Cc1c[nH]c2ccc(CCS(=O)(=O)c3ccccc3)cc12 [Eletriptan] (20 µM) | 0.866 | 1.04 | 0.965 | 0.979 | 1.05 (inactive) | 1.05 (inactive) | 1.02 (inactive) | 1.08 (inactive) | 0.973 (inactive) | 0.955 (inactive) | 0.994 (inactive) | 1.05 (inactive)
C[C@]12CCC(=O)C=C1C=C[C@@H]1[C@@H]2CC[C@@]2(C)[C@H]1CC[C@@]21CCC(=O)O1 [Canrenone] (20 µM) | 1.01 | 1.03 | 1.01 | 1.03 | 0.908 (inactive) | 1 (inactive) | 1.12 (inactive) | 0.86 (inactive) | 0.967 (inactive) | 0.878 (inactive) | 1.02 (inactive) | 1.14 (inactive)
Cc1cc(C#N)cc(C)c1Oc1nc(Nc2ccc(C#N)cc2)nc(N)c1Br [Etravirine] (20 µM) | 1.06 | 1.01 | 1.13 | 1.03 | 1.01 (inactive) | 1.03 (inactive) | 0.995 (inactive) | 1.03 (inactive) | 1 (inactive) | 1.04 (inactive) | 0.981 (inactive) | 1.03 (inactive)
